Measured values published in ChEMBL document CHEMBL3988442, “University of Dundee, Small-Polar-MMV Screening Library” (2021).
Screen size: about 48,000 compounds; about 13,000 (27%) showed an effect of 50% or more. The list shows a part of the results.

system: Wolbachia pipientis; assay: Anti-Wolbachia Cell-Based Screen; type: functional; parameters: scale not given: in the data most compounds retested in dose-response had high values; details: 5 µM

SMILES | Percent Effect
CC(C)C(C)(O)CNC(=O)Nc1ccccn1 (stereo not given) | -16.52%
Cc1ccn(-c2cncc(C(N)=O)c2)n1 | -45.7%
Cc1ccc(N2CCC3(CCC(=O)N3)CC2)nn1 | -16.01%
Cc1cc(C(F)(F)F)c2c(C3CCN(S(=O)(=O)N(C)C)CC3)noc2n1 | -7.595%
CN(C)Cc1cnc(C2CCN(C(=O)c3ccc(F)cc3)C2)[nH]1 (stereo not given) | 127.5%
Cc1ccc(-c2noc(C(C)NS(C)(=O)=O)n2)cc1 (stereo not given) | 98.3%
COCCn1ccnc1C1CCCN(C(=O)c2ccncc2F)C1 (stereo not given) | 0%
c1ccc(CC2(CNCc3ncc[nH]3)CCC2)cc1 | -10.87%
Cc1ccc(CN2Cc3ccnn3CC(C(=O)NCC3CC3)C2)o1.O=C(O)C(F)(F)F.O=C(O)C(F)(F)F (stereo not given) | 99%
CN(C)c1ccc(CN(CCCn2ccnc2)Cc2c[nH]cn2)cc1.O=C(O)CC(O)(CC(=O)O)C(=O)O | -12.92%
CCN(CC)C(=O)Cn1cc(C(=O)NCCCc2scnc2C)nn1 | 7.072%
Cc1cc(CN2CCC(C(=O)O)(n3ccc(-c4ccco4)n3)CC2)on1 | 185.7%
CC(NC(=O)Nc1ccc(S(C)(=O)=O)cc1)c1ccc2c(c1)CC(=O)N2 (stereo not given) | 11.72%
O=C(O)C1(n2ccc(-c3ccco3)n2)CCN(Cc2cccs2)CC1 | 77.42%
CCC(CC)C(=O)N1CCN(Cc2cc(-c3ccncc3)nn2C)CC1 | 102.3%
CCOCC(=O)Nc1ncn(Cc2cccc(Br)c2)n1 | 5.844%
COc1ccnc(CNc2nc(C)nc(C)c2C)c1 | -1.425%
CCOC1CC2(CCN(CCO)CC2)c2ccc(C)cc21 (stereo not given) | 12.38%
CC(C)N(C)C(=O)C1=NOC2(CCN(C(=O)NCc3cccnc3)C2)C1 (stereo not given) | -9.701%
O=C(O)C(F)(F)F.O=C1CC(c2ccncc2)C2(CCN(C(=O)c3cccc(F)c3)CC2)N1 (stereo not given) | 8.556%
COc1ccc(CN(C(=O)C2CCCOC2)c2ccncc2)cc1 (stereo not given) | -5.222%
O=C(O)C(F)(F)F.O=C1CC[C@H]2[C@H](CCN2C(=O)C2CCOCC2)N1Cc1ccncc1 | 25.13%
Cc1csc(N2CCN(Cc3ccn(C)c(=O)c3)CC2)n1 | 7.447%
CCCN1CCN(C(=O)c2cccnc2-n2cncn2)CC1 | 5.341%
Cc1ccccc1CN(C)C(=O)CN1CCCC(Cn2cncn2)C1 (stereo not given) | 113.1%

SMILES | Percent Effect
COc1ccc(C(C(=O)O)N2CCCN(C3CCCC3)CC2)cc1OC (stereo not given) | 14.25%
CCOc1ccc(CC(CNC(=O)c2ccc(C)o2)C(N)=O)cc1 (stereo not given) | -14.58%
CN(CCOCC1CC1)C(=O)Cn1cccc(C(F)(F)F)c1=O | 10.84%
CC(=O)N1CC2(CCN(C(=O)c3ccc4c(c3)OCCO4)CC2)C1 | -3.523%
COc1ncccc1C(=O)N1C[C@@H]2COC[C@]2(CN(C)C)C1.O=C(O)C(F)(F)F.O=C(O)C(F)(F)F | -15.94%
CCCNC(=O)c1cc(-c2ccn(C(C)C)n2)n2ccccc12 | -14.06%
Cc1ccccc1CCNC(=O)C1CC(=O)N(CC(F)(F)F)C1 (stereo not given) | 1.737%
CCCN(Cc1cnn(C)c1)S(=O)(=O)c1cccc(F)c1C#N | 103.9%
CCCc1nc(CNC(=O)Cc2csc(C)n2)cs1 | -2.31%
[O-][S+](Cc1c(F)cccc1Cl)Cc1nnnn1C1CC1 (stereo not given) | 117.1%
Cc1noc(C)c1CN1CC2(CCCCN2c2cncnc2)CC1=O (stereo not given) | 1.289%
CSCC(=O)N1CCOC(c2nc(C(C)(C)C)n[nH]2)C1 (stereo not given) | 103.9%
COc1ccccc1C(C)CNC(=O)c1c(C)nn(C)c1OC (stereo not given) | -4.025%
CNC(=O)[C@H]1C[C@H]2OCC[C@H]2N(Cc2ccc(F)cc2)C1.O=C(O)C(F)(F)F | -9.122%
CCc1nc(CN2CCOC(CN(C)c3cccnn3)C2)cs1 (stereo not given) | -6.381%
Cc1nc(CN2CCCN(C(=O)CCc3ccco3)CC2)cs1 | 136.5%
CNCc1n[nH]c(=O)n1-c1ccccc1Oc1ccccc1 | -7.871%
O=C(CCc1cccs1)N1CCCCC1Cn1cccn1 (stereo not given) | 8.16%
Cc1ccc2cc(C3(O)CCN(C(=O)[C@@H]4CCCCN4)CC3)ccc2n1 | -9.232%
CCCn1[nH]cc/c1=N\C(=O)CN1CCCC1Cn1cc(C)cn1 (stereo not given) | -13.34%
CCC(C)CN(C)C(=O)NCc1ccccc1-n1cccn1 (stereo not given) | -6.014%
Cc1ccccc1-c1cncc(C2CCN(Cc3cnn(C)c3)CC2)n1 | 99.14%
CC(C)c1nc(C2CCCN2C(=O)c2ccc3nncn3c2)no1 (stereo not given) | -6.434%
COCC1CN(CCOc2ccc(Cl)cc2)Cc2c1cnn2C.O=C(O)C(F)(F)F.O=C(O)C(F)(F)F (stereo not given) | 128.1%
Fc1ccc(CN2CCCC(c3cc4ncccc4[nH]3)C2)cc1 (stereo not given) | 39.65%

SMILES | Percent Effect
CCCc1nnc([C@H]2CCN(Cc3ncc[nH]3)C2)o1 | 2.62%
COC(=O)c1cnc2c(c(C)nn2C)c1OC | 97.33%
CN1CCO[C@@H]2CN(C(=O)COc3cccc(Cl)c3)C[C@@H]2C1.O=C(O)C(F)(F)F | -8.699%
CN(C)C(=O)c1noc2c1CN(C(=O)CCCN1CCCCC1)CC2 | -13.23%
CCCc1ccc(CN2CCN(C(=O)C(C)C)[C@@H]3CS(=O)(=O)C[C@@H]32)o1 | 2.422%
Cc1ccc(S(=O)(=O)N2C[C@H]3C[C@H](NC(=O)c4ccn(C)n4)[C@H]3C2)cc1 | 0.5687%
COc1ccc(CN2CCC(O)CC2)c(OC)c1 | -14.46%
COc1cccc(CNCc2ccnc(N3CCOCC3)c2)c1OC | 119.8%
CCc1noc(C(C)N(C)CC(=O)Nc2c(C)cccc2C)n1 (stereo not given) | -11.68%
O=C(C1CCOCC1)N1CC[C@H]2[C@H]1CCN2c1nncs1.O=C(O)C(F)(F)F | 9.105%
Cn1cc(N2CCCC(NCc3cccc4c3OCCCO4)C2)cn1 (stereo not given) | 5.522%
CN(C)C(=O)C1CN(Cc2ccccn2)CCN(S(C)(=O)=O)C1 (stereo not given) | 88.48%
Cc1nn(C)c(C)c1CCC(=O)OCC(=O)N1CCc2sccc2C1 | -1.071%
CCN(CC(=O)NC(C)C)S(=O)(=O)N1CCCCCC1 | 9.147%
CC(C)c1ncc2c(n1)CN(CC(=O)Nc1ccncc1)CC2 | 121.8%
CC(=O)N(C)CC(=O)NCC1(c2c(F)cccc2F)CCCC1 | 20.23%
CC(=O)N(C)CC(=O)NC(CC(C)C)c1cccs1 (stereo not given) | 5.598%
CN(C)c1cc(C(=O)Nc2ccccc2C(=O)NC(C)(C)C)ccn1 | 0.03536%
O=C(CN1CCc2cncnc2C1)NC(c1ccccc1)C1CC1 (stereo not given) | 5.851%
CC(C)Nc1nc(N2CCCC2)nc2c1CN(C)CC2 | 109%
O=C(CCc1ccsc1)N(Cc1ccccn1)C1CC1 | 0.03996%
Cc1cccc(CN2CCOC3(CCCN(CC(=O)N(C)C)C3)C2)n1.O=C(O)C(F)(F)F.O=C(O)C(F)(F)F (stereo not given) | 7.418%
O=c1[nH]nc2c(S(=O)(=O)N3CCOCC3)cccn12 | 153.4%
Cl.Cl.O[C@@H]1C[C@@](CNCc2cccc(Cl)c2)(COc2cccnc2)C[C@@H]1O | -8.733%
CN(C)C(=O)N1CCCn2nc(CNC(=O)CCc3cccs3)cc2C1 | 2.264%

SMILES | Percent Effect
CC(CNC(=O)c1cnc[nH]1)Oc1ccccc1Br (stereo not given) | 110.9%
O=C(c1cccnc1O)N1CCOC(Cc2cccc(C(F)(F)F)c2)C1 (stereo not given) | 16.06%
COc1ccc(CCC(=O)N2CCCCC2Cn2cccn2)cc1F (stereo not given) | 155.4%
CC(=O)c1cccc(-c2nc3c([nH]2)CCNC3)c1F | -6.254%
COc1cc(C(=O)N2CC(Oc3ccccc3Cl)C2)ccn1 | -4.351%
COc1ccc(CN2CCN(C(=O)N(C)C)[C@@H]3CS(=O)(=O)C[C@@H]32)cc1F | -14.55%
Cc1cc(S(=O)(=O)Nc2onc(C)c2C)sc1C | -16.29%
NC(=O)CN1CC2(CCC1=O)CCN(Cc1ccccc1F)CC2 | -12.52%
COCC(=O)NCc1cnc(C)nc1-c1cn(C)c2ccc(OC)cc12 | 67.07%
CCCS(=O)(=O)N1Cc2nccn2CC(Cn2cccn2)C1 (stereo not given) | -3.213%
Cc1nc(CN2C(=O)CCC23CCN(c2ncccn2)CC3)cs1.O=C(O)C(F)(F)F | 11.75%
CCCc1n[nH]c(C2CN(Cc3nnc(C4CC4)o3)CCO2)n1 (stereo not given) | -2.84%
CC(C)Cc1ncc2c(n1)CN(c1nccc(NC(C)C)n1)C2 | -6.813%
Cc1nc(C)c(CN2CCOC[C@H](Oc3cnccn3)C2)s1 | -6.668%
CCCc1nc(C)cc(NCc2ccc(S(N)(=O)=O)cc2)n1 | 98.3%
CN(Cc1n[nH]c(=O)n1Cc1ccccc1F)S(C)(=O)=O | -17.4%
COCCCSc1ccc(NCc2scnc2C)cc1 | -22.23%
CCc1ncc2c(n1)CN(C(=O)c1c(C)[nH]c3c1C(=O)CCC3)C2 | 17.5%
CO[C@H]1CC[C@H]2[C@H]1OCCN2Cc1ccc(F)cc1.O=C(O)C(F)(F)F | 91.7%
CCN1CCC(CC(=O)NC[C@H]2CCc3ccccc3O2)CC1 | 15.83%
CC(=O)NCCC1CCCCN1S(=O)(=O)c1cccc(F)c1 (stereo not given) | 85.51%
Cc1cnn(CC2CCCN2CC(=O)Nc2cc(C(C)C)no2)c1 (stereo not given) | 129.6%
CCn1cnnc1CNC(=O)N(C)Cc1cccc(Cl)c1Cl | -4.031%
COc1cc(C(=O)Nc2nc(C)no2)ccc1C | -1.332%
CCn1cc2c(n1)CN(S(=O)(=O)c1ccc(C)cc1)CC2COC (stereo not given) | -1.212%
